# Screens (PubChem)
# Only some compounds are listed: those with a hit (about 3.5% of all), similar ones and a draw of the others.
# FBPA Giardia inh: qHTS Assay for Inhibitors of Fructose-1,6-bisphosphate Aldolase from Giardia Lamblia | A8B2U2 | purified Giardia FBPA | Potency, µM (doses to about 59.6 µM), for the others: at the highest dose activity, negative = inhibition, most hits filed as inhibitors | 0.71% of 290,000 active | AID 2451, 2010; also: % is scaled to controls: 0 for no effect and ±100 for the full control effect; nearly all actives have a fitted effect of over 55% in size
# Target sequence (A8B2U2 whole entry, looked up): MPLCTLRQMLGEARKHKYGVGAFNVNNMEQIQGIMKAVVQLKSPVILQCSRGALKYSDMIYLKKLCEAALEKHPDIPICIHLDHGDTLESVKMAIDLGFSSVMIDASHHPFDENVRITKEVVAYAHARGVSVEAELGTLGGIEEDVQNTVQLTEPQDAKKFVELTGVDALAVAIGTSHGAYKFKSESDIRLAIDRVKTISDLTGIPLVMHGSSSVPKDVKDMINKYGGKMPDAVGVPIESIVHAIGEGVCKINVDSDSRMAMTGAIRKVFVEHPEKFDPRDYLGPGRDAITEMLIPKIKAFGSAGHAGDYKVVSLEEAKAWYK
#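 40 nM FBPA preincubated 10 min at RT with compound (up to 57.5 uM final), then substrate plus GAPDH/TPI/NAD/arsenate coupling and diaphorase/resazurin added. Fluorescence read after 20 min at RT, 525/598 nm.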
# LmPK inhibitor: qHTS Assay for Inhibitors of Leishmania Mexicana Pyruvate Kinase (LmPK) | Q27686 | purified LmPK, Kinase-Glo ATP luminescence, 1 h | Potency, µM (doses to about 57.5 µM), without a hit: top-dose activity change, negative = inhibition, actives largely listed as inhibitors | 0.37% of 290,000 active | AID 1721, 2009; also: % is scaled to controls: 0 for no effect and ±100 for the full control effect
# Target sequence (Q27686 whole entry, looked up): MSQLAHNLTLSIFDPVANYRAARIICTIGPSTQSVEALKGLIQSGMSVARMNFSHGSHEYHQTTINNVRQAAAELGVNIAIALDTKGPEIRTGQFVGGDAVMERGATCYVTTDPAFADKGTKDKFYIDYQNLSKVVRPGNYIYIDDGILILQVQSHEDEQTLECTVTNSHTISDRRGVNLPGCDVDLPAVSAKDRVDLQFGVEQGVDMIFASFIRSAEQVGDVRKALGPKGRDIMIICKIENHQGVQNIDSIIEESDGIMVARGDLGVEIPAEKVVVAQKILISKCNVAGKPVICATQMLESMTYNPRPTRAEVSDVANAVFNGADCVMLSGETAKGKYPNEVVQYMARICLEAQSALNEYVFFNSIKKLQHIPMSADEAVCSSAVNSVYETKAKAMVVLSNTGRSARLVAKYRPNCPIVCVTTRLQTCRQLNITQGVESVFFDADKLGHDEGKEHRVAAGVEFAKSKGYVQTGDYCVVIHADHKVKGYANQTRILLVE
#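 Purified LmPK (0.1 nM) with 0.5 mM PEP and 0.1 mM ADP in imidazole buffer pH 7.2 with MgCl2/KCl, 1 h at room temperature. ATP formed was read by luciferase luminescence and normalized to no-enzyme and uninhibited controls.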
# NS1 function inh: qHTS Assay for Inhibitors of Influenza NS1 Protein Function; Potency, µM (titrated, usually from 46.1 µM), for inactives: at the top dose activity, positive = more growth; 0.4% of 270,000 active; calls by dose curve; also: actives are rising curves; nearly all actives have a fitted effect of over 50% in size
#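 Read-out: OD600 growth recovery of NS1-expressing budding yeast. Cells grown overnight at 30C in -URA glucose medium, washed, resuspended and diluted 1:100 in 2% galactose assay medium, pH 6.0. Same strain lacking NS1 served as positive control.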
# Tb PYK inh: qHTS of Trypanosoma Brucei Inhibitors | TbPYK enzyme, Kinase-Glo Plus ATP luminescence, 45 min | Potency, µM (series often up to 76.8 µM), for inactives: at the top dose activity, negative = inhibition, most hits filed as inhibitors | 0.12% of 410,000 active | AID 624173, 2012 | pyruvate kinase (Trypanosoma brucei), Q57TT1; also: % is scaled to controls: 0 for no effect and ±100 for the full control effect; nearly all actives have a fitted effect of over 50% in size
#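 Screened from lowest to highest concentration, compounds were pinned into TbPYK/substrate mixtures, and ADP (130 uM final) was added. Plates sat at room temperature for 45 min prior to Kinase-Glo Plus detection by luminescence.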
# Sm TGR inh: qHTS Assay for the Inhibitors of Schistosoma Mansoni Peroxiredoxins. Schistosoma mansoni thioredoxin glutathione reductase (TGR), Q962Y6. purified TGR, DTNB reduction, TNB absorbance 405 nm. Potency, µM (top dose mostly 114 µM), without a hit: top-dose activity change, negative = inhibition, usual class: inhibitors. 3% of 360,000 active. AID 485364, 2010; also: % is scaled to controls: 0 for no effect and ±100 for the full control effect; nearly all actives have a fitted effect of over 60% in size
#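 Kinetic colorimetric format: TGR-catalysed, NADPH-driven DTNB reduction monitored via TNB absorbance. Enzyme dispensed at 20 nM; compound exposure 15 min at room temperature before reaction start.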
# RE007 growth inh: qHTS Assay for Inhibitors of the HIV-1 protein Vpr. S. pombe RE007 Vpr strain, BacTiter-Glo ATP luminescence, 24 h. Potency, µM (doses to about 92.2 µM), for inactives: at the highest dose activity change, negative = less growth, usual class: inhibitors. 0.21% of 360,000 active. AID 651644, 2012; active = well fitted falling curve with a large enough effect; inconclusive = small, poorly fitted or top-dose-only effect; inactive = no such curve, though single readings can be large or run the other way; also: % is scaled to controls: 0 for no effect and ±100 for the full control effect; nearly all actives have a fitted effect of over 50% in size
#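 Fission yeast strain RE007, carrying one chromosomally integrated HIV-1 vpr copy, was seeded at OD 0.01 in PMG+AL medium with 23 nL pinned compound. After 24 h at 30 °C and 99% humidity, viability was read by BacTiter-Glo luminescence.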
# The depositor's hits bear a star; ? = inconclusive; . = no result shown; [ ] = another dose, or the depositor's remark. Unless noted, calls follow the shape of the dose curve; as a rule, active = well fitted curve in the direction sought with a large enough effect; inconclusive = small, poorly fitted or top-dose-only effect, or another doubt; inactive = no such curve, though single readings can be large; an effect the other way counts as inactive or inconclusive. Potency is read from the fitted curve at half-maximal effect.
SMILES,FBPA Giardia inh,LmPK inhibitor,NS1 function inh,Tb PYK inh,Sm TGR inh,RE007 growth inh
COc1cc(O)c(C(=O)O)c(-c2cc(O)c(O)cc2C)c1,15.5%,?,1.5%,10µM*,0.159µM*,-3.0%
O=C1CC(c2ccco2)CC(O)=C1C=NCCN1CCNCC1 (stereo not given),-15.1%,-3.2%,7.3%,1.5%,39.8µM*,-0.5%
COc1ccccc1C(c1nnnn1C(C)(C)C)N1CCN(C(=O)c2ccco2)CC1 (stereo not given),1.7%,4.7%,0.9%,-3.7%,-8.1%,23.0%
O=C1OCC=C1NNC(=O)c1cccnc1,-17.3%,0.1%,.,2.0%,39.8µM*,5.7%
COC(=O)c1sccc1S(=O)(=O)N(CC(=O)NCc1ccccc1)c1ccc(C)cc1,.,.,.,1.3%,-13.2%,.
CCOC(=O)C(=CNNc1cccc(Cl)c1)C(=O)OCC,-13.0%,1.5%,-75.2%,-17.2%,8.91µM*,78.0%
CCOP(=O)(OCC)/C(=N/OC(=O)c1ccc(Cl)cc1Cl)C(N)=O,-28.8%,2.7%,3.3%,-6.0%,6.31µM*,9.8%
CCOC(=O)Nc1sc2c(c1C(N)=O)CCC(C)C2 (stereo not given),1.7%,-0.9%,-0.9%,-1.9%,-5.9%,-4.9%
Cc1ccsc1/C=N/n1c(-c2ccccc2)n[nH]c1=S,0.5%,-10.6%,8.7%,-22.7%,-4.5%,7.2%
O=C(Cn1c(=O)n(Cc2ccco2)c(=O)c2c3c(sc21)CCCCC3)Nc1ccccc1,-8.2%,2.1%,?,-8.4%,10µM*,1.7%
CCCC(O)(CCN1CCCCC1)c1ccc(OCC)cc1 (stereo not given),-5.4%,4.4%,1.7%,-4.5%,3.98µM*,-5.1%
CN(C)c1ccc(C=C2C(=O)NC(=O)NC2=O)cc1,.,.,.,-25.5%,.,6.2%
COc1cc(Cl)c(C)cc1NC(=O)CCn1c(=O)c2cccn2c2cccnc21,.,.,.,1.6%,-3.5%,.
Cc1ccc(C)c(NC(=S)Nc2cccnc2)c1,-3.0%,0.9%,.,-2.5%,?,-0.4%
CCc1cccc(NC(=O)Cn2c(=O)n(CC(=O)NCCc3ccccc3)c(=O)c3ccccc32)c1,.,.,.,5.7%,-4.3%,.
Cc1cc(C)n2cc(COc3ccc4ccccc4c3)nc2n1,-12.0%,-0.1%,1.2%,-9.7%,-3.2%,-5.1%
CCN(CC)S(=O)(=O)c1ccc(C(=O)NCCSc2c(-c3ccc(C)cc3)[nH]c3ccccc23)cc1,.,.,.,1.7%,8.5%,.
CCOc1cc(/C=N/N=C2/NC(=O)C(CC(=O)O)S2)ccc1OCc1ccc(Cl)cc1 (stereo not given),5.5%,12.6µM*,.,?,8.9%,2.0%
O=C1[C@H]2[C@H]3[C@H](O)[C@H](O)C/C(=N/OC[C@@H](O)COCc4ccco4)[C@H]3CC[C@@H]2C(=O)N1c1cccc(Oc2ccccc2)c1,2.8%[12.9 µM],.,.,.,.,.
CCOC(=O)Cc1ccc(NC(=O)NCc2ccc3c(c2)CCN3C(=O)CC)cc1,.,.,.,-4.3%,9.4%,.
CC(C)OC(=O)/C(=C/c1ccco1)c1ccccc1,-9.6%,1.8%,-4.2%,-1.8%,10µM*,-14.6%
Brc1ccc(-c2noc(-c3ccccn3)n2)o1,9.2%,?,-32.8%,-15.1%,-3.9%,?
C=C1C(=O)O[C@@H]2C[C@@H](C)[C@@H]3C=CC(=O)[C@@]3(C)[C@@H](OC(=O)CC(=O)O[C@H]3[C@@H]4C(=C)C(=O)O[C@@H]4C[C@@H](C)[C@@H]4C=CC(=O)[C@]43C)[C@H]12,-0.1%,-0.6%,5.0%,-13.1%,1.12µM*,1.2%
Cc1ccc(N2CCN(S(=O)(=O)c3cc(C(=O)Nc4cc(Cl)cc(Cl)c4)ccc3F)CC2C)cc1 (stereo not given),.,.,.,-4.7%,-0.3%,.
O=C(NCc1ccccc1F)C1CCN(c2nnc(-n3cccc3)s2)CC1,.,.,.,-1.8%,1.2%,.
SMILES,FBPA Giardia inh,LmPK inhibitor,NS1 function inh,Tb PYK inh,Sm TGR inh,RE007 growth inh
COc1cc2c(cc1OC)C(C)N(CC(=O)Nc1ccc(S(=O)(=O)N3CCCC3)cc1)CC2 (stereo not given),.,7.7%,-19.9%,7.6%,35.5µM*,11.9%
Cc1ccc(NCCC(=O)c2ccc(Br)cc2)cc1,4.9%,0.3%,-2.9%,4.8%,7.08µM*,-18.9%
CC(c1ccccc1)C1CC(=O)N(Cc2ccco2)C1=O (stereo not given),-1.5%,5.0%,1.8%,?,7.08µM*,11.2%
O=C(CCn1cccc1)N1CCc2ccccc21,-0.6%,-3.0%,-7.0%,-0.1%,25.1µM*,?
Cc1ccn2c(c1)nc(=O)c1cc(S(=O)(=O)N3CCC(C)CC3)c(Cl)cc12,.,.,.,-0.3%,-3.8%,.
O=c1cc(CN2CCN(CCO)CC2)c2cc3c(cc2o1)CCC3,-5.6%,-1.1%,-4.8%,1.8%,2.8%,-1.7%
Cc1cccc(CS(=O)(=O)CC2Nc3ccc(C(=O)NCc4ccccc4Cl)cc3NC2=O)c1 (stereo not given),.,.,.,-4.3%,-12.3%,.
CC(C)(C)NC(=O)CSc1ncccc1-c1nc2ccccc2[nH]1,-4.9%,3.3%,10.6%,-1.8%,-28.1%,3.3%
COc1ccc(C2=Nn3c(nnc3-c3ccccc3O)SC2)cc1OC,6.3%,.,.,.,.,.
CC1=C(C(=O)O)N2C(=O)[C@@H](NC(=O)C(N)C3=CCC=CC3)[C@H]2SC1 (stereo not given in full),0.9%,.,-4.1%,.,.,.
CN(C)c1ccc([C@@H]2[C@@H]([N+](=O)[O-])[C@H]3C=Cc4ccccc4N3[C@H]2C(=O)c2ccc(Cl)cc2)cc1,-13.9%,-13.4%,23.2%,-5.4%,44.7µM*,?
COCCCNC(=O)Cn1c(=O)n(-c2ccc(C)cc2)c(=O)c2c1c1cc(C)ccc1n2C,.,.,.,-2.9%,0.0%,.
Cc1ccc(NCCC(=O)c2ccc(Cl)cc2)cc1,?,0.5%,-7.5%,3.1%,6.31µM*,8.4%
Cn1c(=O)c2c(c3ccccc31)OC(=O)CC2c1ccc(C(F)(F)F)cc1 (stereo not given),.,.,.,8.7%,-3.4%,.
COc1ccc(S(=O)(=O)/N=C2/NC(=O)/C(=C\c3ccco3)S2)cc1,5.9%,8.5%,-2.9%,-12.7%,44.7µM*,-12.0%
CCN(CC)c1nn2c(=O)c(C(=O)NCCc3ccccc3C)cnc2s1,.,.,.,3.7%,-4.5%,.
Cc1ccc(C(=O)Nc2nc(-c3ccco3)c(-c3ccco3)s2)o1,.,.,.,-17.3%,4.47µM*,25.8%
CCc1nc(-c2ccc(C)c(S(=O)(=O)N3CCN(c4ccc(C(C)=O)cc4)CC3)c2)no1,.,.,.,-0.3%,0.5%,.
O=C(CSc1ccc(-c2ccccn2)nn1)NCc1ccc(Cl)cc1,-4.9%,-12.3%,.,5.0%,6.0%,-18.5%
Cn1c2ccccc2c(=O)c2c(=O)n(Cc3ccco3)c(-c3ccc(F)cc3)nc21,1.0%,-6.5%,3.6%,0.0%,39.8µM*,4.6%
CC(=O)Nc1ccc(S(=O)(=O)N(C)c2ccccc2)cc1,1.8%,4.7%,-23.9%,11.2%,-12.6%[11.4 µM],-8.1%
